The structures appear in SMILES notation.

The first experiment deals with Tyrosine-protein kinase ABL1 (Homo sapiens), P00519 [H396P]. As to conditions: at 0.1 µM.
For the compound `O=C(Nc1ccc(Oc2ccc3[nH]c(NC(=O)c4ccccc4)nc3c2)cc1)Nc1cc(C(F)(F)F)ccc1F`, the inhibition amounted to 17%.
On the same count and under the same terms, for `CCS(=O)(=O)c1ccc(OC)c(Nc2ncc(-c3cccc(-c4ccccc4F)c3)o2)c1` the value was 34.5%.
Turning to `C[C@@H](Oc1cc(-n2cnc3ccc(OCC4CCN(C)CC4)cc32)sc1C(N)=O)c1ccccc1Cl`, the inhibition amounted to 2.87%.
For the compound `Clc1ccc(CNc2nccc(-c3cnn4ncccc34)n2)cc1`, the inhibition is 4.81%.
The same measure, in the same setting: as for `COc1ccc(C2=C(N3CCc4ccccc43)C(=O)NC2=O)cc1`, the figure is 3.85%.
As to `CCN(CC)Cc1ccc(Nc2nccc(-c3cnn4ncccc34)n2)cc1`, the inhibition turned out to be 8.9%.
Same read-out and setting: as for `COc1cc2ncn(-c3cc(OCc4ccccc4C(F)(F)F)c(C(C)=O)s3)c2cc1OC`, the figure is 4.51%.
`Fc1ccc(-c2nc3n(c2-c2ccncc2)CCS3)cc1`: the inhibition came to 2.85%.
Still for that read-out and setting: for `COc1cccc(/C=N/Nc2ncnc3c2cnn3-c2cccc(OC)c2)c1` the value was 9.64%.
Same read-out and setting: for `CS(=O)(=O)CCNCc1ccc(-c2ccc3ncnc(Nc4ccc(OCc5ccccc5)c(Br)c4)c3c2)o1` the value was 4.48%; for `COc1cc(N2CCN(C(C)C)CC2)ccc1Nc1nc(Nc2ccc(F)cc2C(=O)NC[C@@H](O)CO)c2cc[nH]c2n1`, 2.98%.
Consider `CN(C)c1ccc2c(c1)/C(=C/Nc1ccc(S(N)(=O)=O)cc1)C(=O)N2`, for which the inhibition turned out to be 2.8%.
With `CN(C)CCCNc1nccc(-c2c(-c3ccc(F)cc3)nn3cc(C(F)(F)F)ccc23)n1`, the inhibition is 4.54%.
Turning to `Nc1nccc(-c2c(-c3ccc(F)cc3)ncn2C2CCC(O)CC2)n1` (stereo not drawn), the inhibition came out at 3.86%.
For the compound `COc1cc2ncn(-c3cc(OCCc4ccccc4)c(C(N)=O)s3)c2cc1OC`, the inhibition was found to be 2.33%.
The same measure, in the same setting: for `CNC(=O)c1cncc(/C=C/c2c(C)cccc2C)c1` the value was 17.2%; for `NCc1ccc(-n2c(-c3nonc3N)nc3cnccc32)cc1`, 5.81%.
With `Fc1ccc(-c2ncn(C3CCNCC3)c2-c2ccnc(Oc3ccc4c(c3)OCO4)n2)cc1`, the inhibition amounted to 5.49%.
With `C#Cc1cccc(Nc2ncnc3ccc(OCCCCNCCS(C)(=O)=O)cc23)c1`, the inhibition worked out at 7.05%.
Same read-out and setting: for `NS(=O)(=O)c1ccc(N/N=C2\C(=O)Nc3ccc(-c4cnco4)cc32)cc1` the value was 3.45%; for `O=C(NCC1CC1)c1ccc(-c2cccc(C(=O)NC3CC3)c2)cc1`, 3.44%.
The same measure, in the same setting: as for `CCS(=O)(=O)c1ccc(OC)c(Nc2ncc(-c3ccccc3Cl)o2)c1`, the figure is 5.27%; as for `COc1ccc(-c2ccc3c(NC(=O)C4CC4)n[nH]c3n2)cc1`, 3.91%.
Same read-out and setting: as for `NC(=O)c1cc(-c2ccncc2)cc(-c2ccccc2)c1N`, the figure is 9.63%; as for `Fc1ccc(-c2c(-c3ccncc3)nc3n2CCS3)cc1`, 2.06%; as for `COc1ccc2cc(-c3c(-c4ccncc4)nc(-c4ccc(S(C)(=O)=O)cc4C)n3C)ccc2c1`, 5.32%.
With `Fc1ccc(-c2ncn(C3CCNCC3)c2-c2ccnc(Oc3ccc(Oc4ccccc4)cc3)n2)cc1`, the inhibition is 2.93%.
The same measure, in the same setting: for `COc1cc(Nc2ncc3c(C)nc(-c4cccc(C(F)(F)F)c4)n3n2)cc(OC)c1OC` the value was 5.06%.
Same read-out and setting: as for `CN(c1ccc(NC(=O)Nc2c(Cl)cccc2Cl)cc1)c1ccnc(Nc2cccc(CS(C)(=O)=O)c2)n1`, the figure is 30%.
As to `COc1cc2ncn(-c3cc(OCc4cccs4)c(C(N)=O)s3)c2cc1OC`, the inhibition came out at 10.9%.
Take `NC(=O)Cc1ccccc1Oc1nccc(-c2c(-c3ccc(F)cc3)ncn2C2CCNCC2)n1`: the inhibition amounted to 0.08%.
Same read-out and setting: for `C/C(Nc1ccc(S(N)(=O)=O)cc1)=C1/C(=O)Nc2ccccc21` the value was 0.93%.
Same read-out and setting: as for `Fc1ccc(-c2ncn(CCCN3CCOCC3)c2-c2ccncc2)cc1`, the figure is 0.23%; as for `FC(F)(F)c1cccc(Nc2nccc(-c3cnn4nc(-c5ccccc5)ccc34)n2)c1`, -0.38%.

The test system is the same in a further experiment. As to conditions: at 1 µM.
In the case of `O=C(Nc1ccc(Oc2ccc3[nH]c(NC(=O)c4ccccc4)nc3c2)cc1)Nc1cc(C(F)(F)F)ccc1F`, the inhibition amounted to 71%.
With `CCS(=O)(=O)c1ccc(OC)c(Nc2ncc(-c3cccc(-c4ccccc4F)c3)o2)c1`, the inhibition was determined as 82%.
Still for that read-out and setting: as for `C[C@@H](Oc1cc(-n2cnc3ccc(OCC4CCN(C)CC4)cc32)sc1C(N)=O)c1ccccc1Cl`, the figure is 9.39%; as for `Clc1ccc(CNc2nccc(-c3cnn4ncccc34)n2)cc1`, 5.52%; as for `COc1ccc(C2=C(N3CCc4ccccc43)C(=O)NC2=O)cc1`, 5.26%.
On the same count and under the same terms, as for `CCN(CC)Cc1ccc(Nc2nccc(-c3cnn4ncccc34)n2)cc1`, the figure is 37.5%; as for `COc1cc2ncn(-c3cc(OCc4ccccc4C(F)(F)F)c(C(C)=O)s3)c2cc1OC`, 5.12%.
Same read-out and setting: as for `Fc1ccc(-c2nc3n(c2-c2ccncc2)CCS3)cc1`, the figure is 3.2%.
In the case of `COc1cccc(/C=N/Nc2ncnc3c2cnn3-c2cccc(OC)c2)c1`, the inhibition amounted to 41.8%.
On the same count and under the same terms, for `CS(=O)(=O)CCNCc1ccc(-c2ccc3ncnc(Nc4ccc(OCc5ccccc5)c(Br)c4)c3c2)o1` the value was 4.61%; for `COc1cc(N2CCN(C(C)C)CC2)ccc1Nc1nc(Nc2ccc(F)cc2C(=O)NC[C@@H](O)CO)c2cc[nH]c2n1`, 5.65%.
For `CN(C)c1ccc2c(c1)/C(=C/Nc1ccc(S(N)(=O)=O)cc1)C(=O)N2`, the inhibition was 14.3%.
On the same count and under the same terms, as for `CN(C)CCCNc1nccc(-c2c(-c3ccc(F)cc3)nn3cc(C(F)(F)F)ccc23)n1`, the figure is 4%.
Still for that read-out and setting: for `Nc1nccc(-c2c(-c3ccc(F)cc3)ncn2C2CCC(O)CC2)n1` (stereo not drawn) the value was 33.6%.
On the same count and under the same terms, as for `COc1cc2ncn(-c3cc(OCCc4ccccc4)c(C(N)=O)s3)c2cc1OC`, the figure is 10.4%; as for `CNC(=O)c1cncc(/C=C/c2c(C)cccc2C)c1`, 61.5%.
As for `NCc1ccc(-n2c(-c3nonc3N)nc3cnccc32)cc1`, the inhibition was found to be 0.32%.
Same read-out and setting: for `Fc1ccc(-c2ncn(C3CCNCC3)c2-c2ccnc(Oc3ccc4c(c3)OCO4)n2)cc1` the value was 7.54%.
As for `C#Cc1cccc(Nc2ncnc3ccc(OCCCCNCCS(C)(=O)=O)cc23)c1`, the inhibition was determined as 23%.
On the same count and under the same terms, for `NS(=O)(=O)c1ccc(N/N=C2\C(=O)Nc3ccc(-c4cnco4)cc32)cc1` the value was 15.5%.
Turning to `O=C(NCC1CC1)c1ccc(-c2cccc(C(=O)NC3CC3)c2)cc1`, the inhibition turned out to be 3.43%.
In the case of `CCS(=O)(=O)c1ccc(OC)c(Nc2ncc(-c3ccccc3Cl)o2)c1`, the inhibition was found to be 23.2%.
As for `COc1ccc(-c2ccc3c(NC(=O)C4CC4)n[nH]c3n2)cc1`, the inhibition was determined as 28%.
Turning to `NC(=O)c1cc(-c2ccncc2)cc(-c2ccccc2)c1N`, the inhibition is 39.4%.
For the compound `Fc1ccc(-c2c(-c3ccncc3)nc3n2CCS3)cc1`, the inhibition came to 3.54%.
Same read-out and setting: for `COc1ccc2cc(-c3c(-c4ccncc4)nc(-c4ccc(S(C)(=O)=O)cc4C)n3C)ccc2c1` the value was 17.9%; for `Fc1ccc(-c2ncn(C3CCNCC3)c2-c2ccnc(Oc3ccc(Oc4ccccc4)cc3)n2)cc1`, 3.2%.
Consider `COc1cc(Nc2ncc3c(C)nc(-c4cccc(C(F)(F)F)c4)n3n2)cc(OC)c1OC`, for which the inhibition came out at 12.7%.
As to `CN(c1ccc(NC(=O)Nc2c(Cl)cccc2Cl)cc1)c1ccnc(Nc2cccc(CS(C)(=O)=O)c2)n1`, the inhibition came to 69.3%.
Still for that read-out and setting: as for `COc1cc2ncn(-c3cc(OCc4cccs4)c(C(N)=O)s3)c2cc1OC`, the figure is 51.6%; as for `NC(=O)Cc1ccccc1Oc1nccc(-c2c(-c3ccc(F)cc3)ncn2C2CCNCC2)n1`, -2.39%; as for `C/C(Nc1ccc(S(N)(=O)=O)cc1)=C1/C(=O)Nc2ccccc21`, 7.24%.
As for `Fc1ccc(-c2ncn(CCCN3CCOCC3)c2-c2ccncc2)cc1`, the inhibition is -0.46%.
The same measure, in the same setting: for `FC(F)(F)c1cccc(Nc2nccc(-c3cnn4nc(-c5ccccc5)ccc34)n2)c1` the value was 4.75%.

The inhibition is the relative decrease from the control value, in per cent.

The values are drawn from ChEMBL document CHEMBL1961873, “Compounds: GSK PKIS; Assays: Nanosyn kinase panel” (2012).
